Test results from the supplement of paper PMC10498489.
In all, about 2,300 compounds went through this assay and about 330 (14%) showed activity.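 How the source made its calls: active = median modified Z-score above 1.96; inactive = 1.96 or below.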 These entries were drawn from the full list.

The molecules below were run on HepG2 Srxn1-GFP reporter cells (+30 nM CDDO-Me) (assay: Srxn1-GFP intensity median modified Z-score relative to plate median; higher = stronger NRF2 / oxidative stress reporter activation, active = hit call of the paper). Details: 10 µM; exposure time: 24h.
Outline: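 Per-cell cytoplasmic GFP was measured on confocal images of formaldehyde-fixed, Hoechst-stained HepG2 Srxn1-GFP BAC reporter cells, excluding images with fewer than 100 cells. Before this, the cells (20,000 per well, 96-well plates) were co-exposed for 24 h to compound at 10 μM and an NRF2 activator at 30 nM with ≤0.1% DMSO, in three replicate plates. Each value is the median over replicates of the per-plate modified Z-score of GFP intensity. That score was scaled with 1.4826 × median absolute deviation.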

Srxn1-GFP intensity median modified Z-score, active:
C#C[C@]1(OC(C)=O)CCC2C3CCC4=C[C@@H](OC(C)=O)CCC4C3CC[C@@]21C (stereo not given in full) [euspeclibcmpd896] 2.28
CCCCCCCCCc1ccc(OCCOCCOCCOCCOCCOCCOCCOCCOCCO)cc1 [euspeclibcmpd736] 18.5
Clc1ccc(CCC(Cn2ccnc2)Sc2c(Cl)cccc2Cl)cc1 (stereo not given) [euspeclibcmpd650] 26.7
CCC1(O)C=C(OC2CC(N(C)C)C(O)C(C)O2)c2c(cc3c(O)c4c(O)ccc(O)c4c(O)c3c2O)C1C(=O)OC (stereo not given) [euspeclibcmpd1939] 97.7
C=C[C@](C)(O)CC[C@@H]1[C@@]2(C)CCCC(C)(C)[C@@H]2CC[C@]1(C)O [euspeclibcmpd2213] 2.3
N=C(N)c1ccc(OCCCCCOc2ccc(C(=N)N)cc2)cc1 [euspeclibcmpd1040] 12.5
CCC(C)[C@H]1O[C@]2(C=C[C@@H]1C)C[C@@H]1C[C@@H](C/C=C(\C)[C@@H](OC3C[C@H](OC)C(O[C@H]4C[C@H](OC)[C@@H](O)[C@H](C)O4)[C@H](C)O3)[C@@H](C)/C=C/C=C3\CO[C@@H]4[C@H](OC)C(C)=CC(C(=O)O1)[C@]34O)O2 (stereo not given in full) [euspeclibcmpd1403] 5.69
N#C/C(=C\c1ccc(SC(F)(F)F)cc1)c1nnc2n1CCCCC2 2.21
Clc1ccc(C(Cn2ccnc2)OCc2ccsc2Cl)c(Cl)c1 (stereo not given) [euspeclibcmpd1174] 15.7
COc1ccc2oc(-c3ccccc3OC)cc(=O)c2c1 [euspeclibcmpd1670] 3.62
O=C1C=CC(=C(c2ccc(O)cc2)c2ccc(O)cc2)C=C1 [euspeclibcmpd1770] 19.5
CC=C(C1=CC(=O)C(OC)=CC1=O)c1ccccc1 [euspeclibcmpd1693] 3.26

Srxn1-GFP intensity median modified Z-score, inactive:
CCC(C)n1nccc1NC(=O)C(C)N1CCSCC1 (stereo not given) 0.365
NN=c1[nH]ncc2ccccc12 [euspeclibcmpd806] -0.328
O=c1[nH]c(O)cn1/N=C/c1ccc([N+](=O)[O-])o1 [euspeclibcmpd209] 0.292
COC(=O)/C(=C1\OC(=O)C(c2ccccc2)C1=O)c1ccccc1 (stereo not given) [euspeclibcmpd1487] 1.05
CC(C)(C)CC(=O)OCC(=O)[C@@]1(O)CCC2C3CC=C4CC(=O)C=C[C@]4(C)C3[C@@H](O)C[C@@]21C (stereo not given in full) [euspeclibcmpd2328] -0.406
CC1=C(C(=O)O)N2C(=O)[C@@H](NC(=O)C(N)c3ccc(O)cc3)[C@H]2SC1 (stereo not given in full) [euspeclibcmpd47] 0.774
COC(=O)C[C@H]1C(C)(C)[C@@H](OC(C)=O)C2CC3=C4CC(=O)O[C@@H](c5ccoc5)[C@]4(C)CCC3[C@@]1(C)C2=O (stereo not given in full) [euspeclibcmpd1559] 0.833
CC(=O)OCC(=O)[C@@]12OC3(CCCC3)O[C@@H]1CC1C3CC=C4CC(=O)C=C[C@]4(C)[C@@]3(F)[C@@H](O)C[C@@]12C (stereo not given in full) [euspeclibcmpd606] -0.413
CC(O)CNS(=O)(=O)CC1CN(C(=O)C2CC2C)CCO1 (stereo not given) 1.25
NC(C(=O)C(=O)O)C(O)O (stereo not drawn) [euspeclibcmpd1337] -0.207
CC(=O)Oc1cccc(C(=O)O)c1OC(C)=O [euspeclibcmpd1107] 0
CCc1ccc(CCOc2ccc(Cc3sc(=O)[nH]c3O)cc2)nc1 [euspeclibcmpd684] -0.309
CC(C)C1=CC2=CCC3[C@](C)(CCC[C@]3(C)C(=O)O)C2CC1 (stereo partly drawn) [euspeclibcmpd1332] -0.234
COc1ccc(C(=O)NCc2ccc(OCCN(C)C)cc2)cc1OC [euspeclibcmpd1095] 0.331
NC(=O)NCCCC(N)C(=O)O (stereo not given) [euspeclibcmpd1533] -0.136
CC(C)C1CCC(C(=O)NC(Cc2ccccc2)C(=O)O)CC1 (stereo not drawn) [euspeclibcmpd675] -0.338
CCN(CC)C(=O)C(C#N)=Cc1cc(O)c(O)c([N+](=O)[O-])c1 [euspeclibcmpd861] -0.942
O=C(O)/C=C/C(=O)O [euspeclibcmpd2444] -0.338
COc1cc(C=CC(=O)O)ccc1O [euspeclibcmpd1346] -0.142
COC1=CC(/C=C/c2ccccc2)OC(=O)C1 (stereo not drawn) [euspeclibcmpd1481] -0.206
C=CCn1c(C(C)Oc2ccc(OCC)cc2)nnc1N1CCC(C(=O)OC)CC1 (stereo not given) 1.58
N=c1[nH]cnc2c1ncn2C1C[C@H](O)[C@@H](CO)O1 (stereo not given in full) [euspeclibcmpd2091] -0.0836
C#C[C@]1(O)CCC2C3CCc4cc(OC5CCCC5)ccc4C3CC[C@@]21C (stereo not given in full) [euspeclibcmpd466] 0.485
CCCCNC(=O)NS(=O)(=O)c1ccc(OC)cc1 1.61
Oc1ccc(Cl)c2cccnc12 [euspeclibcmpd72] -1.02
CCN1CCN(C(=O)NC(C(=O)NC2C(=O)N3C(C(=O)O)=C(CSc4nnnn4C)CSC23)c2ccc(O)cc2)C(=O)C1=O (stereo not given) [euspeclibcmpd431] -0.443
C[C@H]1CC2C3CC=C4CC(=O)C=C[C@]4(C)[C@@]3(F)[C@@H](O)C[C@]2(C)[C@@]1(O)C(=O)COP(=O)(O)O (stereo not given in full) [euspeclibcmpd2288] -0.294
CC(C)=CCCC(C)C1CC[C@@]2(C)C3=C(CC[C@]12C)C1(C)CC[C@H](O)C(C)(C)C1CC3 (stereo not given in full) [euspeclibcmpd2336] 0.013
COc1c(O)cc(O)cc1O [euspeclibcmpd1393] -0.431
CCN(CC)CCOCCOC(=O)C1(c2ccccc2)CCCC1 [euspeclibcmpd389] -0.0174
CC(=O)N=c1[nH]nc(S(N)(=O)=O)s1 [euspeclibcmpd48] 0.382
CCC(C)C(=N)C1NC(C(=O)NC(CC(C)C)C(=O)NC(CCC(=O)O)C(=O)NC(C(=O)NCCCCC2NC(=O)C(CC(N)=O)NC(=O)C(CC(=O)O)NC(=O)C(Cc3c[nH]cn3)NC(=O)C(Cc3ccccc3)NC(=O)C(C(C)CC)NC(=O)C(CCCN)NC2=O)C(C)CC)CS1 (stereo not given) [euspeclibcmpd30] -0.458
CC(=O)O[C@H]1CC[C@]2(C)C3CC[C@@]4(C)C(CC5O[C@@]6(CCC(C)CO6)[C@@H](C)C54)C3CC[C@@H]2C1 (stereo not given in full) [euspeclibcmpd1531] -0.369
COc1ccc2oc(-c3ccccc3OC)cc(=O)c2c1 0.553
COc1ccc(C(=O)c2ccc(O)cc2)c(O)c1O [euspeclibcmpd1507] -0.213
O=C(C=Cc1ccc(O)cc1)c1ccccc1O [euspeclibcmpd2063] -0.0605
CON=C(C(=O)NC1C(=O)N2C(C(=O)OC(C)OC(C)=O)=C(COC(N)=O)CSC12)c1ccco1 (stereo not given) [euspeclibcmpd658] 0.198
C=C1c2cccc(O)c2C(=O)C2C(=O)[C@]3(O)C(=O)C(C(N)=O)C(=O)C(N(C)C)[C@@H]3[C@@H](O)[C@H]12 (stereo not given in full) [euspeclibcmpd374] 0.0721
O=C(Oc1ccccc1C(=O)O)c1ccccc1O [euspeclibcmpd2] -0.023
CCCCCC1C(=O)CCC1CC(=O)OC (stereo not drawn) [euspeclibcmpd1637] -0.322
N#Cc1ccc2[nH]cc(CCCCN3CCN(c4ccc5oc(C(N)=O)cc5c4)CC3)c2c1 [euspeclibcmpd2178] 0.321
COCCn1c(SCC(=O)N(C)Cc2ccc(Cl)s2)nc2cc(Cl)ccc21 0.575
CC1=C(SC2CNC(C(=O)N(C)C)C2)C(C(=O)O)N2C(=O)[C@H]([C@@H](C)O)[C@@H]12 (stereo not given in full) [euspeclibcmpd460] -0.758
CC1(OC(=O)C=Cc2ccccc2)CC(O)C2(O)C=COC(OC3OC(CO)C(O)C(O)C3O)C12 (stereo not drawn) [euspeclibcmpd1930] 0.27
O=C(O)CCC(=O)Nc1ccc(S(=O)(=O)N=c2[nH]ccs2)cc1 [euspeclibcmpd428] 0.358
COc1ccc(C=CC(=O)c2cc(O)ccc2O)cc1 [euspeclibcmpd1400] -0.058
CC1/C=C/C=C/C=C/C=C/C=C/C=C/C=C/C(OC2O[C@H](C)[C@@H](O)[C@H](N)[C@@H]2O)CC(O)C(C(=O)O)C(O)CC(=O)CC(O)CC(O)CC(O)CC(=O)CCCC(=O)CC(=O)OC1C(C)CC(C)C(O)CC(=O)c1ccc(N)cc1 (stereo not given in full) [euspeclibcmpd648] 1.22
[Cl][Ca][Cl] [euspeclibcmpd2470] 1.27
CC/C=C\C/C=C\C/C=C\C/C=C\C/C=C\CCCC(=O)OCC [euspeclibcmpd997] 0.696
CC(=O)OCC(=O)[C@@]1(O)[C@H](C)CC2C3CC=C4CC(=O)C=C[C@]4(C)[C@@]3(F)[C@@H](O)C[C@@]21C (stereo not given in full) [euspeclibcmpd2125] -0.395
C=C(C)[C@H]1C=CC(C(=O)O)CC1 (stereo not given in full) [euspeclibcmpd1451] -0.188
O=C(O)CCC(=O)OC[C@@H](NC(=O)C(Cl)Cl)[C@H](O)c1ccc([N+](=O)[O-])cc1 [euspeclibcmpd2230] -0.0902
CCCC[C@@H](CC)COC(=O)C(C#N)=C(c1ccccc1)c1ccccc1 [euspeclibcmpd936] 0.649
